# Experimental data as given in PubChem BioAssay AID1721 (National Center for Advancing Translational Sciences (NCATS), 2009).
# Out of some 290,000 compounds screened, about 1,100 (0.38%) were called active. The full list was thinned out, with actives kept by preference. Values without a mark were called inactive. Calls follow the shape of the dose curve; as a rule, active = well fitted inhibition curve with a large enough effect; inconclusive = small, poorly fitted or top-dose-only effect, or another doubt; inactive = no such curve, though single readings can be large or run the other way.
# Molecular target: Pyruvate kinase (Leishmania mexicana) (UniProt Q27686)
# Sequence (Q27686 whole entry, looked up): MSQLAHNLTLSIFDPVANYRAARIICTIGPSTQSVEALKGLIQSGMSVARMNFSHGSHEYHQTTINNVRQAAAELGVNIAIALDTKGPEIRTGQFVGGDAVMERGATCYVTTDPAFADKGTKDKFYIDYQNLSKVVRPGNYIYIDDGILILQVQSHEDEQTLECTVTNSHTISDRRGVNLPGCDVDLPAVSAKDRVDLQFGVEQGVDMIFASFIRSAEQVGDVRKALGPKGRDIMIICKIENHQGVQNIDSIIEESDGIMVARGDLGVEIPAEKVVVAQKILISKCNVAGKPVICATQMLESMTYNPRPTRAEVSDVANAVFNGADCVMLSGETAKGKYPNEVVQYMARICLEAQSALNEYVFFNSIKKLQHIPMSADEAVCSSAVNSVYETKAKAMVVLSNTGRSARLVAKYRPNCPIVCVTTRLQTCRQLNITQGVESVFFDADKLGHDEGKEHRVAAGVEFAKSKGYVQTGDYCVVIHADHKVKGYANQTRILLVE
# Experiment: qHTS Assay for Inhibitors of Leishmania Mexicana Pyruvate Kinase (LmPK)
# Conditions: purified LmPK, Kinase-Glo ATP luminescence, 1 h; series mostly up to 57.5 µM; activity change, negative = inhibition: at the top concentration
# Text: NIH Chemical Genomics Center [NCGC] Malcolm Walkinshaw, Hugh Morgan, Linda Gilmore University of Edinburgh, UK MLPCN Grant: 1 R03 MH085697-01 NCGC Assay Overview: Pyruvate kinase (L. Mexicana) (LmPK) enzyme was supplied as a highly purified (>95% pure) sulphate-free preparation from University of Edinburgh, UK and assayed for its ability to generate ATP from ADP using phosphoenolpyruvate (PEP) as a substrate. ATP generation was detected in a coupled reaction by luciferase-mediated luminescence, an ATP-dependent process. […] The enzyme was assayed at an intermediate level of activity to screen for both inhibitors and activators.
# NCGC Assay Protocol Summary: Three uL of enzyme mix (kept on ice) in assay buffer (50 mM Imidazole pH7.2, 50 mM KCl, 7 mM MgCl2, 0.01% Tween 20, 0.05% BSA) containing PEP (0.5 mM final concentration) and LmPK (0.1 nM final concentration) was dispensed into white solid bottom 1,536 well microtiter plates. 23 nL of compound were delivered by a pin tool and 1 uL of ADP mix in assay buffer (r.t; 0.1 mM final ADP concentration) was added. Plates were incubated at room temperature for 1 hour. Two uL of detection mix (Kinase-Glo, Promega; at 4 degree Celsius protected from light) was added and luminescence read by a ViewLux (Perkin Elmer) at 1 second exposure/plate. Data were normalized to the uninhibited and AC100 inhibition (no enzyme). To monitor activation, the first column contained a five-fold concentration of LmPK (0.5 nM).
# % is scaled to controls: 0 for no effect and ±100 for the full control effect; potency is read from the fitted curve at half-maximal effect.
Structure (SMILES),"activity change, negative = inhibition",Potency
CCOC(=O)c1cc(S(=O)(=O)NCCc2ccc(OC)c(OC)c2)cn1C,10.7%,
COc1ccc(-c2cn3ccc(C)cc3n2)cc1,,8.91 µM (active)
O=C(c1ccc(F)cc1)n1c(=S)nc2ccccn21,,5.01 µM (active)
COc1cccc(NC(=O)COc2cc(C)cc3oc(=O)cc(C)c23)c1,-1.3%,
COc1ccc(S(=O)(=O)NCCOc2ccccc2)cc1F,6.43%,
COc1cc(SC)ccc1C(=O)Nc1nc(C)cs1,,10 µM (active)
O=C(O)CCCCc1nc2ccccc2s1,-1.65%,
Cn1c(-c2ccco2)nc2cc3ccccc3cc21,,12.6 µM (active)
Cc1ccc(/C=N/NC(=O)c2cc3ccccc3cc2O)o1,-2.32%,
S=c1[nH]nc(-c2ccc(Cl)cc2)n1CC1CCCO1 (stereo not given),-19.2%,
CC(=O)C1=C(O)C(=O)N(c2ccc(Br)cc2)C1c1ccc([N+](=O)[O-])cc1 (stereo not given),4.85%,
Cc1cnc(NC(=O)c2ccc(Cl)nc2)s1,-1.78%,
O=C(c1cc(-c2ccc(O)cc2)on1)N1CCOCC1,-7.59%,
CC1CC(C)CN(CCOc2cccc3ccccc23)C1 (stereo not given),0.618%,
COc1ccc(CCN2CC(C(=O)NCCN3CCNC3=O)CCC2=O)cc1 (stereo not given),-1.55%,
Cn1cccc1-c1nc2ccccc2n1C,0.62%,
S=c1[nH]nc(-c2cc(-c3ccccc3)n[nH]2)n1/N=C/c1c2ccccc2cc2ccccc12,0.0251%,
CCn1c(SCC(=O)NC2CCCC2)nnc1-c1ccoc1C,-1.22%,
Cc1cccc(N=C2NN=C(c3c[nH]c4ccccc34)CS2)c1,0.353%,
CCn1c(SCC(=O)NC2CC2)nnc1-c1ccccc1OC,3.59%,
CCCn1c(C2CCCN2c2nc(-c3ccc(OC)cc3)cs2)nc2ccccc21 (stereo not given),-0.585%,
O=C(C[n+]1ccccc1)N/N=C/c1ccc(O)cc1,-8.31%,
COc1ccc(-c2ccc(OC(=O)NC3CCS(=O)(=O)C3)cc2)cc1 (stereo not given),1.14%,
Cc1ccc(S(=O)(=O)N/N=C(\c2ccccc2)C2CC2)cc1,-1.1%,
Cc1ccc(OCc2n[nH]c(=S)n2-c2ccc(C)cc2)cc1,2.55%,
N=c1oc2ccccc2cc1C(=O)NCc1ccccc1,-5.29%,
Cc1ccc(N(C(=O)C(F)(F)F)C(C(=O)NC2CCCCC2)c2ccncc2)cc1C (stereo not given),-2.72%,
COc1cccc(/C=C2\C=C(c3ccc(C)cc3)OC2=O)c1OC(C)=O,-2.55%,

Structure (SMILES),"activity change, negative = inhibition",Potency
CN(Cc1nc2ccccc2s1)C(=O)c1ccc(F)cc1,-3.18%,
COc1ccc(CCNCc2c(-c3ccccc3)n(C)c3ccccc23)cc1,-1.5%,
COCCc1nn2c(=O)cc(COC(=O)c3cc(OC)c(OC)c(OC)c3)nc2s1,4.84%,
Cc1cc(C2=NNC(=Nc3ccc(S(=O)(=O)N4CCOCC4)cc3)SC2)c(C)n1CC1CCCO1 (stereo not given),-17.2%,
O=C(C1CCCN(S(=O)(=O)c2ccccc2)C1)N1CCN(c2ccc(F)cc2)CC1 (stereo not given),-5.11%,
O=C(Cc1cccs1)Nc1nnc(C2CC2)s1,1.96%,
C=CCn1c(C)cc(C2=NNC(=NCC)SC2)c1C,,14.1 µM (active)
C=CCNc1nc(N)c([N+](=O)[O-])c(NC2CCCCC2)n1,1.29%,
COc1ccccc1-n1cn[nH]c1=S,-11.1%,
Cc1cc2c(c(=O)n1Cc1ccccc1)C1O[C@](CCCCN3C(=O)c4ccccc4C3=O)(Cc3ccccc31)O2,-8.6% [at 11.5 µM],
O=C1CSC(=S)N1/N=C/c1ccc(O)c([N+](=O)[O-])c1,,25.1 µM (active)
Cc1cc(-c2n[nH]c(=S)n2-c2ccc(C)c(C)c2)no1,-17.2%,
CCCNC(=O)CCc1c(C)nc2c(c(C)nn2-c2ccc(C)cc2)c1C,-2.85%,
CCn1c(-c2ccncc2)n[nH]c1=S,3.37%,
O=C(O)c1ccc(-n2nc(-c3ccccc3)c3ccccc3c2=O)cc1,4.17%,
COc1ccc(C(=O)NC2CC(C)(C)NC(C)(C)C2)cc1OC,3.08%,
c1ccc(-c2cc(-c3ccccc3)[nH]n2)cc1,0.475%,
COc1ccc(C2=Nc3cc(C)ccc3OC2)cc1,,11.2 µM (active)
O=C(Nc1ncc([N+](=O)[O-])s1)C1COc2ccccc2O1 (stereo not given),-20.8%,
Cc1nonc1C(=O)N/N=C/c1ccc(O)cc1,,8.91 µM (active)
O=C(O)C1CCCN1C1=NS(=O)(=O)c2ccccc21 (stereo not given),-0.501%,
CC(C(=O)Nc1ccc(O)c(C(=O)O)c1)N1C(=O)/C(=C/c2cccs2)SC1=S (stereo not given),20.1%,
c1ccc(Cc2ccc(OCCn3ccnc3)cc2)cc1,-2.41%,
CC(=O)c1c(-c2ccccc2)c2ccccc2[nH]c1=O,-2.03%,
O=C(CCS(=O)(=O)c1ccccc1)NC1CCCC1,-7.62%,
Cc1ccc(CN2CCN(c3ncccn3)CC2)c(C)c1,-4.47%,
c1c2c(cc3sc(N4CCCCC4)nc13)OCCO2,,6.31 µM (active)
